The values below come from ChEMBL document CHEMBL5308541, “MAIP: An Open-Source Tool to Enrich High-Throughput Screening Output and Identify Novel, Druglike Molecules with Antimalarial Activity” (ACS Med Chem Lett, 2023).

Screen size: about 150,000 compounds; about 540 (0.36%) showed an effect of 50% or more. Many of the other results were omitted from the sample, so strong results are more common in it than they were.

For orientation: % Inhibition means the relative decrease from the control value, in per cent.

For this experiment, the system named is Plasmodium falciparum. Kind of experiment: Primary screen in NF54 nanoGlo assay, in single point, at 2uM, 72h; a lower Z score goes with more inhibition. Format: functional, Erythrocyte. Conditions: timepoint 72 hour.
In the case of `Cc1ccc(-c2cc(C(=O)N[C@H]3CCCN(C4CCN(C)CC4)C3)n[nH]2)s1`, the “% Inhibition” value came out at 5% and the Z score is reported as -0.79.
For `CN1CCC(N2CCC(NC(=O)c3ccncn3)CC2)CC1` the same measures were -17% and 2.56.
Taken in the same sequence, the figures for `Cc1ccc(-c2cc(C(=O)NC3CCN(C4CCN(C)CC4)CC3)n[nH]2)cc1C` were 95% and -16.77.
Consider `Cn1cc(CNC[C@H](O)c2ccc(F)c(F)c2)c(-c2cc3ccccc3o2)n1`, for which the “% Inhibition” value was determined as 19% and the Z score is given as -3.4.
For `CCc1oc2ccccc2c1CNC[C@H](O)c1ccc(Cl)cc1` the same measures were 98% and -19.37.
Taken in the same sequence, the figures for `CN([C@@H](c1ccccc1)c1ccccc1Br)S(=O)(=O)c1c[nH]c2ncccc12` were 60% and -11.93.
Taken in the same sequence, the figures for `C[C@](O)(CNS(=O)(=O)c1c[nH]c2ncccc12)C(c1ccccc1)c1ccccc1` were 4% and -0.63.
Regarding `Cc1ccc2[nH]cc(-c3cc(N4CCOCC4)nc(N)n3)c2c1`, the “% Inhibition” value stood at 52% and the Z score is -10.41.
As for `Cc1ccc2[nH]cc(-c3cc(N4CCCCC4)ncn3)c2c1`, the “% Inhibition” value is 11% and the Z score is given as -2.17.
For `C[C@@H](c1cccc(-c2cc(N3CCOCC3)nc(N)n2)c1)N1CCCC1` the same measures were -1% and 0.25.
On to `NC(=O)c1ccc(CNC(=O)NCC[C@H](O)c2ccccc2)o1`, for which the “% Inhibition” value is given as -10% and the Z score was found to be 1.46.
For `CC(C)(O)C#Cc1ccc(CN(CC2CCN(C3CCCC3)CC2)C[C@H]2CCCO2)cc1` the same measures were -11% and 1.92.
For `CC(C)N1CCN(CCCN2CCN(C)C3(CCCCC3)C2)CC1` the same measures were 3% and -0.69.
For `Cc1cc(N2CCC(N(C)Cc3ncc(-c4ccccc4C)o3)CC2)nc(C)n1` the same measures were -3% and 0.66.
Regarding `CN1CCC(Oc2ccc(NCc3ccc(N(C)C)nc3)cn2)CC1`, the “% Inhibition” value is given as -17% and the Z score is on record as 3.56.
Taken in the same sequence, the figures for `CN1CCC(Oc2ccc(NC(=O)c3cn4ccnc4s3)cn2)CC1` were 90% and -15.87.
`CN1CCC(CNC2CC3CC(C2)N(C(=O)OC(C)(C)C)C3)CC1` (configuration not stated): the “% Inhibition” value stood at 72% and the Z score is -15.46.
`COc1cc2nc(-c3ccc(F)c4cccnc34)nc(N)c2cc1OC`: the “% Inhibition” value came to 96% and the Z score is on record as -14.63.
On to `COc1cc2nc(-c3cc(Cl)c(O)cc3C)nc(N)c2cc1OC`, for which the “% Inhibition” value is given as 2% and the Z score is listed as -0.41.
For `COc1ccnc(CN2CC[C@H](Nc3ncccn3)C2)c1OC` the same measures were -5% and 0.75.
With `Cc1nc(C)c(C)c(N2CC(OCc3ccccc3)C2)n1`, the “% Inhibition” value was -11% and the Z score was 1.9.
Taken in the same sequence, the figures for `COc1ccc2nccc(N3CCC(O)CC3)c2c1` were 5% and -0.83.
Taken in the same sequence, the figures for `COCC1CCN(c2ccnc3cc(F)ccc23)CC1` were 7% and -1.37.
Taken in the same sequence, the figures for `COc1ccc2c(N3CC[C@H](CN4CCCC4)C3)ccnc2c1` were 91% and -15.93.
On to `CN1CCN(C[C@H]2CCCN(C(=O)c3ccnc4ccccc34)C2)CC1`, for which the “% Inhibition” value was found to be 5% and the Z score was -1.03.
For `CN1CCN(CC2CCN(c3ccnc4ccccc34)CC2)CC1` the same measures were 98% and -16.96.
